Values joined by “and” are separate entries in the source; they are usually repeats but may differ in a detail not shown here. Equal entries are not always repeated. Inconclusive results are not listed. Unmarked numbers belong to inactive results. Active and inactive are the calls of the source. The call rests on the fitted dose curve.
On the % scale 0 is the no-effect control and ±100 the full control effect; potency means the concentration at half of the fitted maximal effect.

A short description of this test: qHTS assay to identify small molecule agonists of the hypoxia (HIF-1) signaling pathway - cell viability counter screen (AID 1224844). Further: nearly all actives have a fitted effect of over 50% in size. The note with it: HRE-bla ME-180 viability, CellTiter-Glo luminescence, 17 h; series mostly up to 76.8 µM; activity change, negative = cytotoxicity: at the top concentration. The source says:
National Center for Advancing Translational Sciences [NCATS]
NIH Chemical Genomics Center [NCGC]
U.S. Environmental Protection Agency [EPA]
National Institutes of Environmental Health Sciences [NIEHS]
National Toxicology Program [NTP]
U.S. Food and Drug Administration [FDA]
Hypoxia-inducible factor-1 (HIF-1) is the major hypoxia-regulated transcription factor that controls cellular responses to low oxygen concentration. HIF-1 is composed of two subunits: hypoxia responsive HIF-1-alpha and constitutively expressed HIF-1-beta, which is also known as aryl hydrocarbon receptor nuclear translocator. During hypoxic conditions, HIF-1-alpha heterodimerizes with HIF-1-beta and translocates into the nucleus where the HIF-1 complex binds to the hypoxia-response element (HRE) and activates expression of target genes such as VEGF (vascular endothelial growth factor). The HIF-1 pathway is essential to normal growth and development, and is involved in the pathophysiology of cancer, inflammation, and ischemia.
Using a beta-lactamase reporter-gene under control of the hypoxia response element, a cell-based assay [CellSensor(TM) HRE-bla ME-180 from Life Technologies, Carlsbad, CA] was used to measure hypoxia-induced signaling. Tox21 10K library compounds were measured for their ability to induce the reporter gene activity. The cytotoxicity of the Tox21 compound library against HRE-bla ME-180 cell line was tested in parallel by measuring cell viability using CellTiter-Glo assay (Promega, Madison, WI) in the same assay wells.
Tox21 Assay Protocol Summary:
HRE-bla ME-180 cells were dispensed at 2,000 cells per well in 6 uL of assay medium containing 0.5% dialyzed FBS into black wall/clear-bottom 1536-well plates using a Multidrop Combi (Thermo Scientific, Waltham, MA) dispenser. After the assay plates were incubated at 37C and 5% CO2 for 5 hrs, 23 nL of compounds dissolved in DMSO, positive controls or DMSO only was transferred to each well of the assay plate using a Pintool station (Kalypsys, San Diego, CA). The assay plates were incubated at 37C and 5% CO2 for 17 hrs. One uL of LiveBLAzerTM B/G FRET substrate (CCF4-AM) (Life Technologies) was added to each well using a Flying Reagent Dispenser (FRD, Aurora Discovery, San Diego, CA). After 2 hr incubation at room temperature, fluorescence intensity (405 nm excitation, 460 nm and 530 nm emissions) was measured using an Envision plate reader (PerkinElmer, Shelton, CT). For cytotoxicity, 4 ul/well of CellTiter-Glo reagent was added into the assay plates using an FRD. After 30 min incubation at room temperature, the luminescence intensity was measured using a ViewLux plate reader (PerkinElmer).
As to `CCc1cc(Cc2cc(CC)cc(C(C)(C)C)c2O)c(O)c(C(C)(C)C)c1`, the Potency was 11 µM (active).

As for `CC(C)(C)CC(C)(C)c1ccc(O)c(Cc2ccc(Cl)cc2Cl)c1`, the Potency is 9.52 µM (active).

For the compound `CC/C(=C(\c1ccc(O)cc1)c1ccc(OCCN(C)C)cc1)c1ccccc1`, the Potency is 55.1 µM (active).

Consider `CCCCC(CC)COP(=O)(O)OCC(CC)CCCC` (stereo not given), for which the Potency is 17.4 µM (active) and 5.49 µM (active).

As to `Cc1cc(O)c(Cl)c(C)c1Cl`, the “activity change, negative = cytotoxicity” value is -8.03%.

Consider `CN(C)C(=O)C1(N2CCCCC2)CCN(CC[C@@]2(c3ccc(Cl)c(Cl)c3)CN(C(=O)c3ccccc3)CCO2)CC1`, for which the Potency was 45.8 µM (active).

For the compound `C/C=C1/C(=O)C[C@H]2[C@@H]3CCC4=CC(=O)CC[C@]4(C)[C@H]3CC[C@]12C`, the “activity change, negative = cytotoxicity” value was 2.04%.

For `CCCCCCCCOC(=O)c1ccc(O)cc1`, the Potency was 48.8 µM (active).

For `CC(C)(C)c1ccc(C(=O)O)cc1`, the “activity change, negative = cytotoxicity” value is -3.74%.

In the case of `O=C(O)c1cc(O)c2c(c1)C(=O)c1cccc(O)c1C2=O`, the “activity change, negative = cytotoxicity” value is 5.32%.

Take `CCCCCCCC[P+](CCCCCCCC)(CCCCCCCC)CCCCCCCC`: the Potency is 3.45 µM (active).

Regarding `CCCCCOc1ccccc1/C(=C\SC)n1ccnc1`, the Potency is 21.3 µM (active).

With `Oc1ccc(C2(c3ccc(O)cc3)CC3CC2C2CCCC32)cc1` (stereo not given), the Potency is 33.3 µM (active).

For the compound `C=CC(=O)OCCn1c(=O)n(CCOC(=O)C=C)c(=O)n(CCOC(=O)C=C)c1=O`, the Potency is 12.3 µM (active).

As for `CCCCCOC(=O)CCCC`, the “activity change, negative = cytotoxicity” value is 5.75%.

Turning to `Cc1oc(-c2ccccc2)nc1CCC(=O)c1ccc(CC2SC(=O)NC2=O)cc1` (stereo not given), the “activity change, negative = cytotoxicity” value was -2.77% [at 35.3 µM].

On to `CCN(C(=O)N(CC)c1ccccc1)c1ccccc1`, for which the “activity change, negative = cytotoxicity” value is -0.849%.

Take `O=C(c1ccc(O)cc1O)c1ccc(O)cc1O`: the Potency entry was “inactive”.

Regarding `CCCN(CCC)C(=O)C(CCC(=O)OCCCN1CCN(CCOC(=O)Cc2c(C)n(C(=O)c3ccc(Cl)cc3)c3ccc(OC)cc23)CC1)NC(=O)c1ccccc1` (stereo not given), the Potency was 19 µM (active).

With `NNc1nc(-c2ccc(N)cc2)cs1`, the “activity change, negative = cytotoxicity” value was -20.9%.

In the case of `CCCCCCCCn1sc(Cl)c(Cl)c1=O`, the Potency is 6.16 µM (active).

Regarding `COc1cccc(N)c1`, the “activity change, negative = cytotoxicity” value is 10.5%.

`COC(=O)C1=C(C)NC(C)=C(C(=O)OCC(C)C)C1c1ccccc1[N+](=O)[O-]` (stereo not given): the Potency was 49 µM (active).

With `CCc1cc(SCc2sc(-c3ccc(C(F)(F)F)cc3)nc2CN2CCN(c3ccc(OC)cc3)CC2)ccc1OCC(=O)O`, the Potency is 3.89 µM (active).

In the case of `CC(=O)OCC(C)OC(C)=O` (stereo not given), the “activity change, negative = cytotoxicity” value was 14.6%.

`CS(=O)(=O)CCNCc1ccc(-c2ccc3ncnc(Nc4ccc(OCc5cccc(F)c5)c(Cl)c4)c3c2)o1`: the Potency was 10.7 µM (active).

For `Oc1cc2ccccc2c2ccccc12`, the Potency is 7.76 µM (active).

As for `CCCCCCCCCCCCc1ccc(O)cc1`, the Potency was 24.5 µM (active).

In the case of `O=[N+]([O-])c1cc([N+](=O)[O-])c2ccc(S(=O)(=O)O)cc2c1O`, the “activity change, negative = cytotoxicity” value was -4.28%.

Regarding `CCN(CCC#N)c1ccc(N=Nc2c(Cl)cc([N+](=O)[O-])cc2Cl)cc1`, the “activity change, negative = cytotoxicity” value was 23.5%.

Turning to `Clc1ccc2cc3ccccc3cc2c1`, the “activity change, negative = cytotoxicity” value is 1.31%.

For `CCCCN(CCCC)C(=O)N(CCCC)CCCC`, the “activity change, negative = cytotoxicity” value was -13.5%.

As for `CC(C)(C)C1CCC(CC2=C(O)c3ccccc3C(=O)C2=O)CC1` (stereo not given), the “activity change, negative = cytotoxicity” value is -17.2% [at 35.3 µM].

`CCCCCCCCCCCCCCCCCC[N+](C)(C)Cc1ccccc1`: the Potency is 24.8 µM (active).

Consider `O=c1c(-c2ccccc2)c1-c1ccccc1`, for which the Potency was 13.4 µM (active).

For `O=C(Oc1ccccc1)c1ccccc1C(=O)Oc1ccccc1`, the “activity change, negative = cytotoxicity” value was -1.76%.

With `N#CC1(c2ccc(F)cc2)CCC(=O)CC1`, the “activity change, negative = cytotoxicity” value is 1.9% [at 35.3 µM].

Regarding `Cc1onc(-c2c(Cl)cccc2Cl)c1C(=O)N[C@@H]1C(=O)N2[C@@H]1SC(C)(C)[C@@H]2C(=O)O`, the “activity change, negative = cytotoxicity” value is 2.92% [at 35.3 µM].

Turning to `O=C(OCC1CO1)C1CCCCC1C(=O)OCC1CO1` (stereo not given), the “activity change, negative = cytotoxicity” value is -26.5%.

`Cc1nc(-c2ccc3c(c2)CCN(CCC2CCC(NC(=O)/C=C/c4ccc(F)cc4)CC2)CC3)no1` (stereo not given): the “activity change, negative = cytotoxicity” value was 0.964% [at 35.3 µM].

The record behind these values is PubChem BioAssay (Tox21).
